# Measured values: PubChem BioAssay
# Activity calls are given as the source filed them.
# Assays:
# [1] = system: Plasmodium falciparum Sir2 (PF13_0152, Sir2A); assay: Plasmodium falciparum Sir2A binding compounds – biochemical, small-molecule microarray, 635 nm fluorescence, primary screen (AID 1098); conditions: fluorescence 635 nm, higher = more signal;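 note: score merges spot fluorescence intensity with its signal-to-noise ratio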
# [2] = probe aDKK1 binding to arrayed compounds – biochemical, biotinylated probe, 635/667 nm fluorescence, primary screen (AID 1099); conditions: small-molecule microarray, higher = more signal;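 note: score merges 667nm spot fluorescence with signal to noise across triplicate slides; reference of the scale not given here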
# [3] = probe aCHRDL2 binding to arrayed compounds – biochemical, biotinylated probe, 635/667 nm fluorescence, primary screen (AID 1100); conditions: small-molecule microarray, higher = more signal
# [4] = change in splice reporter luminescence, either direction, cell-based, HEK293, spliceosome inhibition project, primary screen (AID 1101); conditions: HEK293 splicing luciferase reporter, 24 h, higher = more signal, called active from +8 up or from −8 down;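 note: HEK293 cells carrying a splicing-competent luciferase reporter gene; test concentration not given here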
# [5] = molecular target: Fibroblast growth factor 10 (Homo sapiens) (UniProt O15520); assay: compounds binding fibroblast growth factor 10 – biochemical, small-molecule microarray, 635 nm fluorescence, primary screen (AID 1102); conditions: FGF10 binding, fluorescence 635 nm, higher = more signal
# [6] = system: glycogen synthase kinase-3 (GSK3A per assay name; protocol says GSK3B); assay: compounds binding glycogen synthase kinase-3 – biochemical, small-molecule microarray, 635 nm fluorescence, GSK3A, primary screen (AID 1103); conditions: fluorescence 635 nm, higher = more signal; note: the record names both GSK3A and GSK3B
# [7] = molecular target: Epidermal growth factor receptor (Homo sapiens) (UniProt P00533); assay: compounds binding epidermal growth factor receptor – biochemical, small-molecule microarray, 635 nm fluorescence, primary screen (AID 1104); conditions: EGFR binding, higher = more signal;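 note: score merges 667 nm emission intensity with spot signal to noise over triplicate slides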
# [8] = molecular target: Follistatin-related protein 3 (Homo sapiens) (UniProt O95633); assay: compounds binding follistatin-related protein 3 – biochemical, small-molecule microarray, 635 nm fluorescence, primary screen (AID 1105); conditions: FSTL3 binding, higher = more signal;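 note: score merges emission near 667 nm and signal to noise per printed spot across three slides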
# [9] = molecular target: Dickkopf-related protein 1 (Homo sapiens) (UniProt O94907); assay: small molecules binding DKK1 protein – biochemical, small-molecule microarray, 635 nm fluorescence scan, primary screen (AID 1106); conditions: higher = more signal;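 note: score merges emission near 667 nm with signal to noise over three replicate slides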
# [10] = system: Inhibin beta A chain (activin A); assay: small molecules binding activin A – biochemical, small-molecule microarray, 635 nm fluorescence scan, primary screen (AID 1107); conditions: INHBA, higher = more signal;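 note: mouse activin A protein probed at 4.33 µg/mL on printed slides; score merges bound-protein fluorescence near 667 nm with spot signal-to-noise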
# Sequence of Follistatin-related protein 3 (Homo sapiens) (O95633 whole entry, looked up): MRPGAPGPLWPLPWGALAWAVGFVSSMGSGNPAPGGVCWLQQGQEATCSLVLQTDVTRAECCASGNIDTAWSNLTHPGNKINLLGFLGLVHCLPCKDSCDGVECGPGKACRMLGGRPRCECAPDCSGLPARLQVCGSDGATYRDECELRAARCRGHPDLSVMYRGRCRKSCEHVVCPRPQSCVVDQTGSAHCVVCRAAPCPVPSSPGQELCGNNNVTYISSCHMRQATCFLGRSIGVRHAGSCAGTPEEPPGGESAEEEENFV
# Sequence of Fibroblast growth factor 10 (Homo sapiens) (O15520 whole entry, looked up): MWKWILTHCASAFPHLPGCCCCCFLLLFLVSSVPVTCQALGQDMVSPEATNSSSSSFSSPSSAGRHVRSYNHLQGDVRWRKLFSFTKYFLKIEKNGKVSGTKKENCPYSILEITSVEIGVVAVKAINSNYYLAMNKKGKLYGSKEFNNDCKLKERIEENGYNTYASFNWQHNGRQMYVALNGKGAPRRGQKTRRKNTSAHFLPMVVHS
# Sequence of Dickkopf-related protein 1 (Homo sapiens) (O94907 whole entry, looked up): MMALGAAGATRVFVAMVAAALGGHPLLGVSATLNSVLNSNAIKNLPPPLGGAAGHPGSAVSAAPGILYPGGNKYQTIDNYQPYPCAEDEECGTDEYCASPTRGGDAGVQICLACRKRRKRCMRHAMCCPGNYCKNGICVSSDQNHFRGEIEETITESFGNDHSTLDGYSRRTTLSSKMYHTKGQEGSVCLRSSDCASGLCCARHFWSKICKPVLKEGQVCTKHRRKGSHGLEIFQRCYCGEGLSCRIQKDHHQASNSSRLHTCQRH
# Sequence of Epidermal growth factor receptor (Homo sapiens) (P00533 whole entry, looked up): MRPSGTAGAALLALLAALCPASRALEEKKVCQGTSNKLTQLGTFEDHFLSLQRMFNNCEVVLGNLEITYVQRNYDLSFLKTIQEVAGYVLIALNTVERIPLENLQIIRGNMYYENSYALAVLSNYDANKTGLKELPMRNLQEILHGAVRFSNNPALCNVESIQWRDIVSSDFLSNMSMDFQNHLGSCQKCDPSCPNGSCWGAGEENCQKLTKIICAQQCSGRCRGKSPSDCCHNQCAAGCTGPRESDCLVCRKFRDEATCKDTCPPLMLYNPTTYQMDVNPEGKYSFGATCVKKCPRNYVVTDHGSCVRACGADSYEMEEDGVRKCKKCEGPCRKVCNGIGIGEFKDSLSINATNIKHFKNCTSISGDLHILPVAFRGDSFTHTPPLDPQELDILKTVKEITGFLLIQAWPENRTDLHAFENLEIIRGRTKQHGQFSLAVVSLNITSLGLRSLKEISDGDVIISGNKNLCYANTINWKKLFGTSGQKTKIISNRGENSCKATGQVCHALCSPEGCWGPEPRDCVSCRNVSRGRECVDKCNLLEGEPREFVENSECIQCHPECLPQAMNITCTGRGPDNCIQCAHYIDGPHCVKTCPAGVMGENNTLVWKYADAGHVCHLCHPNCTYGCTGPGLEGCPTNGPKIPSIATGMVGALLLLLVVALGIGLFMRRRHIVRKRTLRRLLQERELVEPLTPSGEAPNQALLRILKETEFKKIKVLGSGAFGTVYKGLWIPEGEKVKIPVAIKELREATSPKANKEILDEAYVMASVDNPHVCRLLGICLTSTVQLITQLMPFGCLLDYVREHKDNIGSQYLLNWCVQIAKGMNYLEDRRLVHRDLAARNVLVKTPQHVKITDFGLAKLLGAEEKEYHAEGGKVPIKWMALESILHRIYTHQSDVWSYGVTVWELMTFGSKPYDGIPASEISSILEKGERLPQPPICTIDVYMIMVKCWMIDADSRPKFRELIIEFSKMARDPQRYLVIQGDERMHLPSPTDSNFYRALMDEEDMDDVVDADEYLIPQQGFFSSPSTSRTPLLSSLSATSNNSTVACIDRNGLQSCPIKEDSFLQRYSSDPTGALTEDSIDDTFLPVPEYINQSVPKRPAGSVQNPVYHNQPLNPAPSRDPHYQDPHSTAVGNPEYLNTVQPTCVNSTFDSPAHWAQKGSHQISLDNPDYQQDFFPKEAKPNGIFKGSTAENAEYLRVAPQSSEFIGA
Compound,composite z-score [1],composite z-score [2],composite z-score [3],z-score [4],composite z-score [5],composite z-score [6],composite z-score [7],composite z-score [8],composite z-score [9],composite z-score [10]
C=C(CCCC)C(=O)CC[C@@H](OC(C)=O)c1cccc(OCCO)c1,1.12,-0.278,-0.654,0.726 (inactive),0.195,-0.249,-0.161,0.158,0.329,0.474
C[C@@H]1C=CCC(=O)OC[C@H](C)C(=O)N2CCC[C@H]2C(=O)OC1,1.12,-0.457,-0.769,-0.479 (inactive),0.825,1.21,1.26,0.829,2.21,-1.04
COC(=O)[C@@]1(Cc2ccc(F)cc2)[C@H]2c3cc(C(=O)N(C)C)n(Cc4ccc(OC)c(OC)c4)c3C[C@H]2CN1C(=O)c1ccccc1,-0.236,1.08,0.43,-3.2 (inactive),0.495,-1.21,0.278,-0.32,-0.686,0.939
CC(C)=CCCC(C)=CCON=C1C[C@@H](O)[C@@H](O)[C@@H]2[C@@H]3C(=O)N(C[C@@H]4CCCO4)C(=O)[C@@H]3CC[C@@H]12,0.998,-0.364,-0.753,0.363 (inactive),1.33,1.29,1.15,1.37,1.37,1.52
CC(=O)OC[C@H]1O[C@@H](ON=C(C)CCN2CCc3nc(-c4ccccc4)c(-c4ccccc4)cc3C2)[C@H](OC(C)=O)[C@@H](OC(C)=O)[C@@H]1OC(C)=O,0.625,-0.119,-0.413,0.522 (inactive),0.917,1.22,0.525,0.979,0.525,-0.0877
O=C1[C@H]2[C@H]3[C@H](O)[C@H](O)CC(=NO[C@@H]4O[C@H](CO)[C@@H](O)[C@H](O)[C@H]4O)[C@@H]3CC[C@H]2C(=O)N1Cc1ccc2c(c1)OCO2,0.456,-0.174,-0.576,0.0977 (inactive),0.422,0.708,0.4,0.521,0.921,-0.292
COCCCNC(=O)[C@]1(Cc2ccccc2)N=C(c2ccc(OCCCO)cc2)O[C@@H]1c1ccccc1,1.73,-0.0501,0.755,0.0778 (inactive),1.16,0.618,-0.578,-0.351,-0.894,0.455
CCOC(=O)[C@H](CC(C)C)NC(=O)CCC1CC(OC(=O)NCc2cccc3ccccc23)CC2(CCCC(COC(=O)NCCc3ccccc3OC)O2)O1 (stereo not given in full),0.766,-0.141,-0.39,-0.139 (inactive),1,1.03,0.387,0.866,0.555,0.182
CCCC[C@@H](O)C1=C(C)C[C@H]2C(=O)N(Cc3ccccc3)C(=O)[C@H]2[C@H]1CO,0.222,-0.407,-0.494,0.0445 (inactive),0.264,-0.0254,0.464,0.449,0.524,0.899
CC(=O)O[C@H]1C2=C(C(=O)[C@@H]3O[C@@H]31)[C@H]1C(C)O[C@@H]2[C@@]23C(=O)[C@@H]4O[C@@H]4[C@@H](O)C2=CO[C@H](C)[C@@H]13 (stereo not given in full),0.452,-0.475,-0.62,0.15 (inactive),0.374,-0.0186,0.197,-0.0861,0.326,0.702
C=C(/C(=C/C[C@H](OC(=O)c1ccncc1)c1ccc(OCCO)cc1)c1cnc2ccccc2c1)C(C)C,0.933,-0.196,-0.163,0.215 (inactive),1.61,1.07,1.07,1.38,0.856,1.7
CCOc1ccc(N2C(=O)/C(=C/C=C/c3ccccc3OC)S(=O)(=O)C2c2cccc([N+](=O)[O-])c2)cc1 (stereo not given),-0.379,0.0757,0.42,1.04 (inactive),0.226,0.342,0.549,0.393,0.218,0.61
O=C1C[C@@H](O)[C@@H](O)[C@@H]2[C@@H]3C(=O)N(c4ccc(F)cc4F)C(=O)[C@@H]3CC[C@@H]12,0.341,-0.343,-0.602,0.337 (inactive),0.627,0.169,0.463,0.447,0.612,0.199
CCCC[C@H]1OB(O)C[C@H]2C1=C(C)C[C@H]1C(=O)N(C)C(=O)[C@H]12,0.0529,-0.0166,-0.372,0.238 (inactive),0.944,0.774,0.259,1.27,0.558,0.131
